Only some compounds are listed: those with a hit (about 10% of all), similar ones and a draw of the others.
HPGD block = HPGD (human) dehydrogenase inhibition; P15428; Potency, µM, for the others: at the highest dose activity change, negative = inhibition, usual class: inhibitors; purified HPGD, NADH fluorescence kinetic, PGE2 substrate; 4.3% of 150,000 active; also: potency is read from the fitted curve at half-maximal effect
Target sequence (P15428 whole entry, looked up): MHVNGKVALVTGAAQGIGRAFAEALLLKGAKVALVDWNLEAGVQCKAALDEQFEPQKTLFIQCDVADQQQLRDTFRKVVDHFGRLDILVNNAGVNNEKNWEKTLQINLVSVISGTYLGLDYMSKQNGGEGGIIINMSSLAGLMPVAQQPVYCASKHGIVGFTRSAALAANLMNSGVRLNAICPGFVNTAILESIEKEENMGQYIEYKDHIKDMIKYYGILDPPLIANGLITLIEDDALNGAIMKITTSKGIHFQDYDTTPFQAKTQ
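NADH formation kinetics: reaction with 30 uM PGE2 and 1 mM NAD+ (final), 20 nM enzyme, Tris-HCl pH 8 with Tween 20, after 15 min compound preincubation at room temperature. Fluorescence change, last versus first of five reads.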
KinaseGlo FLuc = Kinase-Glo luciferase inhibition (counter-screen). Kinase-Glo luciferase, ATP luminescence, 8 min. Potency, µM (highest dose often 38.3 µM), for inactives: at the top dose activity change, negative = inhibition, most hits filed as inhibitors. 0.28% of 200,000 active. AID 1379; active = well fitted inhibition curve with a large enough effect; inconclusive = small, poorly fitted or top-dose-only effect; also: potency is read from the fitted curve at half-maximal effect; nearly all actives have a fitted effect of over 60% in size
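Luminescence was the read-out, taken after 8-minute incubation at ambient temperature. Luciferase turned over luciferin with 10 uM ATP in imidazole pH 7.2 buffer containing KCl, MgCl2, Tween 20 and BSA.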
PNC inhibitor = inhibitors of perinucleolar compartment assembly. activity change (PNC), negative = inhibition, % at 10 µM. AID 2417. 3.1% of 140,000 active. PC3M PTB-GFP, PNC prevalence imaging, 16 h; hits give low values;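 active = readout at or below -70, meaning at least 70% loss of cells showing the perinucleolar compartment, a nuclear body marking cancer cells; inconclusive = readout between -30 and a set limit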;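 also: plate controls were DMSO wells for no effect and camptothecin positive control wells for full effect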
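Compounds are pinned in duplicate onto adhered PC3M cells stably expressing GFP-tagged PTB and incubated 16 h at 37 C. Cells are then fixed, nuclei stained with Hoechst, and PNC-positive cells counted.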
ALDH1A1 inh = ALDH1A1 (human) enzyme inhibition | P00352 | AID 1030 | 7.3% of 220,000 active | Potency, µM (top dose mostly 75.3 µM), inactives show top-dose activity, negative = inhibition, usual class: inhibitors | Purified ALDH1A1, NADH fluorescence, propionaldehyde substrate;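 also: potency is read from the fitted curve at half-maximal effect; plate controls were no enzyme wells and a reference inhibitor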
LMNA splice mod = modulators of lamin A splicing; HeLa LMNA splicing GFP/RFP minigene ratio, 48 h; Potency, µM (series often up to 46.1 µM), inactives show top-dose ratio change, negative = inhibition, most hits filed as inhibitors; 0.01% of 200,000 active; AID 1487; active = well fitted inhibition curve with a large enough effect in the signal ratio, with a control signal flat, not every such curve was filed as active; inconclusive = small, poorly fitted or top-dose-only effect, or effect the other way, or a change in a side signal; the % refers to the signal ratio; also: potency is read from the fitted curve at half-maximal effect
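Read-out is the ratio of GFP to DsRed2 object intensity, acquired by 488 nm laser-scanning cytometry on HeLa lamin A-EGFP minigene reporter cells. Compound incubation 48 hrs at 37 °C in Opti-MEM with 2% FBS; DMSO 0.5% final.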
* marks the source's active call; other numbers are inactive results; ? = inconclusive; / = not tested or not shown; [ ] = dose if it differs, or a comment. Unless noted, calls follow the shape of the dose curve; as a rule, active = well fitted inhibition curve with a large enough effect (not every such curve was filed as active); inconclusive = small, poorly fitted or top-dose-only effect, or another doubt; inactive = no such curve, though single readings can be large or run the other way. Unless noted, % is scaled to controls: 0 for no effect and ±100 for the full control effect.

SMILES | HPGD block | KinaseGlo FLuc | PNC inhibitor | ALDH1A1 inh | LMNA splice mod
Nc1ccc(C(=O)n2c3ccccc3c3ccccc32)cc1 | 31.6µM* | -3.2% | ? | 11.2µM* | ?
CCOC(=O)N1CCN(C(=O)C2CCN(CC3CCCCC3)CC2)CC1 | 0.6% | -2.1% | -113.8* | 4.5% | 0.0%
CN(C)NC(=S)NC(=O)C12CC3CC(CC(C3)C1)C2 | / | 4.8% | / | 28.2µM* | ?
Cc1cc2c(nc1C)CCCCN2C[C@H](C)O/N=C\[C@@H](C)[C@H](OCc1ccccc1)C(C)C | / | / | / | -5.9%[13.5 µM] | /
Cc1nnc2sc(-c3ccccn3)nn12 | -2.1% | 0.1% | -21.7 | 7.9% | 1.6%
COC(=O)[C@@]1(Cc2ccc(OC)cc2)[C@H]2c3cc(C(=O)N(C)C)n(CCc4ccc(O)c(OC)c4)c3C[C@H]2CN1C(=O)c1ccccc1 | -6.9% | 0.2% | / | 3.6% | /
COC(=O)C1=C(C)[C@@H](O)[C@@H](C)[C@H](c2c(OC)c(OC)c(C)c(OC)c2OC)O1 | / | / | / | 3.7%[13.5 µM] | /
CCc1ccc(C(=O)CSc2n[nH]c(-c3ccncc3)n2)cc1 | 11.2µM* | -0.2% | 8.7 | ? | ?
CCCCCC(=O)NNC(=S)NC(=O)c1ccc([N+](=O)[O-])cc1 | / | -0.5% | / | 6.31µM* | ?
CCC(=O)/C=C1\Sc2ccc(OC)cc2N1CC | 28.2µM* | -1.2% | -7.5 | ? | 18.7%
Cc1c(C(=O)NN)nc2ccccn12 | -11.6% | 0.8% | -11.1 | 4.47µM* | -14.0%
CC(C)c1ccc(C2NC(=S)NC3=C2C(=O)CCC3)cc1 (stereo not drawn) | -2.2% | -0.3% | 5.4 | 3.98µM* | ?
CC(C)C[C@@H](CC(=O)N[C@@H](CCC(=O)O)CC(=O)O)NC(=O)[C@@H]1CCCC[C@H]1NC(=O)C[C@@H](NC(=O)C[C@H](Cc1ccccc1)NC(=O)[C@@H]1CNCC[C@H]1N)C(C)C | -7.2% | 1.0% | / | 1.5% | /
COc1cc(O)c(C(=O)c2ccccc2)cc1O | 4.47µM* | -0.3% | / | -12.3% | ?
COc1cc(C2C(=O)N(C3CCCCCC3)CC(=O)N2CCc2ccccc2)ccc1OC(C)C (stereo not drawn) | / | / | / | / | 0.0%[46 µM]
O=C(CNC(=O)c1ccc([N+](=O)[O-])cc1)c1ccccc1 | -0.6% | -2.8% | 6.9 | 1.4% | 5.4%
Cc1noc(C)c1CSc1nnc(-c2ccccc2)n1Cc1ccco1 | -10.9% | 0.1% | 19.3 | -3.2% | 1.3%
CCN1C(=O)CC(N2CCN(c3ccc(Cl)cc3)CC2)C1=O (stereo not drawn) | -7.3% | 11.5% | 23.6 | -3.4% | ?
O=c1n(Cc2cc3c(cc2Cl)OCO3)c(=O)n2n1CC[C@H]1/C(=N\OC[C@@H](O)COCc3ccco3)[C@H]3O[C@@H]3[C@@H](O)[C@@H]12 | / | / | / | -4.5%[13.5 µM] | /
COc1cc(CNC(=O)c2cnc(SC)nc2-c2ccccc2)cc(OC)c1OC | / | / | / | / | -5.7%[46 µM]
Cc1ccnc(NC(c2ccccc2O)c2oc(CO)cc(=O)c2O)c1 (stereo not drawn) | / | -0.6% | / | 12.6µM* | /
O=C(NC(=S)Nc1nc2c(s1)CSc1ccccc1-2)c1ccccc1 | 20µM* | -2.4% | 3.2 | ? | -21.3%
N#Cc1c(Nc2ccccc2)sc(C(=O)c2ccccc2)c1N | -29.2% | 5.1% | 28.6 | 12.6µM* | -8.2%
Nc1ncnc2c1nc(-c1ccccc1)n2[C@H]1O[C@@H](CO)[C@@H](O)[C@H]1O | -17.2% | -2.7%[7.66 µM] | / | -10.3%[13.5 µM] | /
COc1ccc(-c2nnn(CC(=O)c3ccc4c(c3)OCCO4)n2)cc1OC | -6.4% | -1.7% | ? | 28.2µM* | ?
SMILES | HPGD block | KinaseGlo FLuc | PNC inhibitor | ALDH1A1 inh | LMNA splice mod
CCOC(=O)CNC1CC(=O)N(c2cccc(Cl)c2)C1=O (stereo not drawn) | -0.3% | -1.6% | 0.7 | 17.8µM* | 5.8%
Cc1ccccc1NC(=O)CSc1nc(=O)n(CCN2CCOCC2)c2c1CCC2 | / | / | / | / | -4.1%[46 µM]
CC1=C(C(=O)Nc2cccc(C(F)(F)F)c2)C2(CCCCCC2)OC1=O | / | / | / | / | -2.4%[46 µM]
Cc1nc(CCNC(=O)Cc2ccc(Cl)cc2)cs1 | -4.3% | 5.5% | -89.9* | 3.8% | -12.8%
Cc1ccc2c(c1)N(C(=O)N1CCC(C(=O)Nc3cccc(F)c3)CC1)CCO2 | / | / | / | / | 0.5%[46 µM]
O=[N+]([O-])c1ccc2c(c1)[nH]c(=S)n2-c1ccccc1 | / | 0.2% | / | 3.98µM* | /
CCOC(=O)c1[nH]ncc1CN1CCCC(C(=O)c2ccc(SC)cc2)C1 (stereo not drawn) | / | -10.3% | / | 35.5µM* | /
O=C(c1csc2c1CCCCC2)N1CCN(c2ncccn2)CC1 | -12.4% | -3.3% | 31.9 | 20µM* | 1.3%
CCOc1ccccc1NC(=O)C(c1ccccc1)N1Cc2ccccc2C1=O (stereo not drawn) | / | / | / | / | 1.1%[46 µM]

Screening results deposited in PubChem by National Center for Advancing Translational Sciences (NCATS).
